Measured values taken from PubChem BioAssay (NCI).
This is part of a sample that, as a whole, favours compounds with a hit. Of some 79,000 tested, about 15% had one in any assay. Active and inactive are the calls of the source. Cut-off read from the data, not from the text of the source: active = growth inhibition above about 70%; inactive = the rest.

Assays:
[1] = NCI Yeast Anticancer Drug Screen. Data for the rad52 strain (AID 147);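 note: 0% = growth of vehicle-treated control cultures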; conditions: S. cerevisiae rad52 mutant growth inhibition, stronger effect = higher value
How it was run: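 Vehicle-treated cultures served as the reference for growth inhibition of compound-exposed yeast bearing a DNA repair mutation.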

[2] = NCI Yeast Anticancer Drug Screen. Data for the wt1 strain (AID 149);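 note: 0% = growth of vehicle-treated wt1 cultures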; conditions: S. cerevisiae wt1 strain (SPY 50644) growth inhibition, stronger effect = higher value
How it was run: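 wt1 strain grown with compound or vehicle; inhibition taken from the growth difference.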

[3] = NCI Yeast Anticancer Drug Screen. Data for the rad50EPP+ strain (AID 151);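 note: 0% = growth of vehicle-treated control cultures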; conditions: S. cerevisiae rad50 mutant strain, stronger effect = higher value
How it was run: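 In this screen, rad50EPP+ yeast were exposed to compounds. Growth inhibition was scored against vehicle-treated controls.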

[4] = NCI Yeast Anticancer Drug Screen. Data for the rad50 strain (AID 155);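 note: 0% = growth of vehicle-only cultures of the same strain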; conditions: S. cerevisiae rad50 strain growth inhibition, stronger effect = higher value
How it was run: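 DNA repair mutant yeast, compound exposure, growth read-out; inhibition is taken relative to vehicle.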

[5] = NCI Yeast Anticancer Drug Screen. Data for the mec2-1 strain (AID 157); conditions: S. cerevisiae mec2-1 strain, stronger effect = higher value
How it was run: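 Vehicle-treated cultures served as reference for growth inhibition of compound-exposed mec2-1 yeast.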

[6] = NCI Yeast Anticancer Drug Screen. Data for the rad14 strain (AID 159);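 note: 0% = growth of vehicle-treated control cultures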; conditions: S. cerevisiae rad14 strain growth inhibition, stronger effect = higher value
How it was run: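 DNA repair-defective yeast, compound-exposed; % growth inhibition derived by comparison with vehicle-treated controls.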

[7] = NCI Yeast Anticancer Drug Screen. Data for the cln2 rad14 strain (AID 165);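 note: 0% = growth equal to vehicle treated cultures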; conditions: S. cerevisiae cln2 rad14 strain, stronger effect = higher value
How it was run: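 Each compound was tested on cln2 rad14 yeast. Inhibition of growth was calculated against vehicle-exposed controls.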

[8] = NCI Yeast Anticancer Drug Screen. Data for the bub3 strain (AID 167); conditions: S. cerevisiae bub3 mutant strain, stronger effect = higher value
How it was run: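 In this screen, a yeast mutant lacking normal mitotic checkpoint function is challenged with compound. Relative growth versus vehicle gives the inhibition value.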

[9] = NCI Yeast Anticancer Drug Screen. Data for the wt2 strain (AID 169);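 note: 0% = growth of vehicle-treated yeast cultures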; conditions: S. cerevisiae wt2 strain growth inhibition, stronger effect = higher value
How it was run: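 Inhibition of yeast growth was determined after compound treatment, normalised to controls receiving only vehicle.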

[10] = NCI Yeast Anticancer Drug Screen. Data for the mlh1 strain (AID 171);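 note: 0% = growth of vehicle-treated control cultures of the same strain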; conditions: S. cerevisiae mlh1 strain growth inhibition, stronger effect = higher value
How it was run: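 Vehicle-normalised growth inhibition of a repair- or checkpoint-altered yeast strain following compound treatment.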

[11] = NCI Yeast Anticancer Drug Screen. Data for the mlh1 rad18 strain (AID 175); conditions: S. cerevisiae mlh1 rad18 strain growth inhibition, stronger effect = higher value
How it was run: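 Vehicle-treated cultures served as the reference for growth inhibition in a yeast strain carrying DNA damage repair alterations exposed to each compound.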

[12] = NCI Yeast Anticancer Drug Screen. Data for the rad18 strain (AID 177); conditions: S. cerevisiae rad18 mutant growth inhibition, stronger effect = higher value
How it was run: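 Test articles were incubated with altered yeast defective in DNA damage repair. Results are given as inhibition of growth versus vehicle.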

[13] = at 5.0 µM (retest, dose inferred, filed as 0.5)
[14] = at 50.0 µM (retest, dose inferred, filed as 5.0)

Measured: growth inhibition

Cc1cc(OCc2ccccc2)ccc1[N+](=O)[O-]
active: [3]; at 100.0 µM 75% | [4]; [14] 85% | [5]; [14] 85% | [5]; at 100.0 µM 78% | [7]; [14] 93% | [8]; [14] 95% | [10]; at 100.0 µM 82% | [11]; [14] 84%
inactive: [1]; at 1.2 µM 20% | [1]; at 3.7 µM 22% | [1]; at 11.0 µM 21% | [1]; at 33.0 µM 44% | [1]; at 100.0 µM 69% | [2]; at 1.2 µM 23% | [2]; at 3.7 µM -10% | [2]; at 11.0 µM 21% | [2]; at 33.0 µM 32% | [2]; at 100.0 µM 60% | [3]; at 1.2 µM -2% | [3]; at 3.7 µM -2% | [3]; at 11.0 µM 5% | [3]; at 33.0 µM 57% | [4]; at 1.2 µM 11% | [4]; at 3.7 µM 34% | [4]; [13] 50% | [4]; at 11.0 µM 29% | [4]; at 33.0 µM 31% | [4]; at 50.0 µM 37.2% | [4]; at 100.0 µM 50% | [5]; at 1.2 µM 2% | [5]; at 3.7 µM 15% | [5]; [13] 51% | [5]; at 11.0 µM 10% | [5]; at 33.0 µM 22% | [5]; at 50.0 µM 26.9% | [6]; at 1.2 µM -15% | [6]; at 3.7 µM 1% | [6]; at 11.0 µM 11% | [6]; at 33.0 µM 39% | [6]; at 100.0 µM 63% | [7]; [13] 40% | [7]; at 50.0 µM 44.1% | [8]; at 1.2 µM -16% | [8]; at 3.7 µM -11% | [8]; [13] 33% | [8]; at 11.0 µM -5% | [8]; at 33.0 µM 12% | [8]; at 50.0 µM 55.6% | [8]; at 100.0 µM 51% | [9]; at 1.2 µM -11% | [9]; at 3.7 µM -11% | [9]; at 11.0 µM -7% | [9]; at 33.0 µM 9% | [9]; at 100.0 µM 47% | [10]; at 1.2 µM 21% | [10]; at 3.7 µM 15% | [10]; at 11.0 µM 3% | [10]; at 33.0 µM 16% | [11]; [13] 42% | [11]; at 50.0 µM 18.1% | [12]; at 1.2 µM -15% | [12]; at 3.7 µM -14% | [12]; at 11.0 µM -14% | [12]; at 33.0 µM 22% | [12]; at 100.0 µM 66%
